# Data as given in the supplement of paper PMC11219838.
# Test system: Meloidogyne hapla J2
# Assay: proportion of mobile M. hapla J2 relative to DMSO control (fraction of DMSO control); higher = more viable, less nematicidal, active = 0.7 or less
# Settings: 60 µM; 5 days; temperature: 20 °C
# Outline: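 About 25 M. hapla J2 were placed in each well of a 96-well plate in distilled water, and compound was pinned in to a final 60 µM with 0.6% v/v DMSO. The sealed plates were shaken at 200 rpm at 20 °C for 5 days, after which 2 µL of 1 M NaOH went into each well. Mobility was then scored under the microscope and divided by the mean value from DMSO-only wells on the same plate. Each plate held eight such DMSO wells, and two biological replicates were averaged.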
row,SMILES,proportion of mobile M. hapla J2
1,Fc1ccccc1OCc1nc(-c2ccc(Cl)cc2)no1,1 (inactive)
2,Cc1ccccc1-c1noc(-c2ccccc2OCC(N)=O)n1,0.993 (inactive)
3,CCCOc1ccc(-c2ccc(-c3nc(-c4cccnc4)no3)cc2)cc1,1.02 (inactive)
4,COc1ccccc1-c1noc(-c2ccccc2)n1,1.04 (inactive)
5,Cc1ccc(OCc2nc(-c3ccc(F)cc3)no2)cc1C,1.03 (inactive)
6,COc1ccccc1-c1noc(-c2ccccc2F)n1,0.91 (inactive)
7,Cc1cc(OCc2nc(-c3ccccc3)no2)ccc1Br,0.932 (inactive)
8,CCOc1cc(-c2nc(-c3ccc(C)nc3OC)no2)cc(OCC)c1OCC,0.628 (active)
9,Cc1ccc(-c2nc(-c3ccncc3)no2)c(Cl)c1,0.979 (inactive)
10,O=C(CSc1nnc(-c2ccc(Cl)cc2Cl)o1)Nc1ccccn1,0.838 (inactive)
11,Clc1cc(Br)ccc1OCc1nc(-c2ccncc2)no1,0.953 (inactive)
12,CCOc1cc(-c2nc(-c3ccc(C)nc3OCC)no2)cc(OCC)c1OCC,0.908 (inactive)
13,Brc1ccc(-c2noc(-c3ccco3)n2)o1,0.801 (inactive)
14,CC1CCN(C(=O)CSc2nnc(-c3cc4ccccc4o3)o2)CC1,0.996 (inactive)
15,COc1cccc(-c2noc(CSc3ccccc3)n2)c1,1.03 (inactive)
16,CCOc1ccccc1NC(=O)CSc1nnc(-c2ccco2)o1,1.01 (inactive)
17,Cc1cc(C)c(C)c(OCc2nc(-c3ccccc3)no2)c1,0.95 (inactive)
18,Clc1ccc(-c2nnc(SCc3ccccc3)o2)cc1,0.827 (inactive)
19,COc1ccc(-c2nnc(SCc3ccccc3C)o2)cc1,0.942 (inactive)

row,SMILES,proportion of mobile M. hapla J2
1,O=C(CSc1nnc(-c2ccccc2Cl)o1)NCc1ccco1,0.961 (inactive)
2,COc1ccc(-c2nnc(SCc3ccc(Cl)cc3Cl)o2)cc1,1.04 (inactive)
3,Cn1cc(C(=O)CSc2nnc(-c3ccccc3)o2)c2ccccc21,1.01 (inactive)
4,Brc1cccc(-c2noc(-c3ccc4c(c3)OCO4)n2)c1,1.03 (inactive)
5,COc1cccc(-c2noc(COc3ccc(Br)cc3)n2)c1,0.942 (inactive)
6,COc1ccc(Cl)cc1NC(=O)CSc1nnc(-c2ccc(Br)cc2)o1,1.03 (inactive)
7,Cc1cccc(-c2noc(-c3cc(Cl)ccc3Cl)n2)c1,1.08 (inactive)
8,COc1cccc(-c2noc(-c3c(F)cccc3F)n2)c1,0.953 (inactive)
9,c1ccc(-c2noc(-c3cccs3)n2)cc1 [tioxazafen],0.937 (inactive)
10,Cc1cc(C)cc(OCc2nc(-c3cc(C)nc4ccccc34)no2)c1,1.02 (inactive)
11,COc1cccc(-c2nc(-c3ccccc3)no2)c1,1.04 (inactive)
12,COc1nc(-c2ccc(Cl)cc2)ccc1-c1noc(C)n1,1.03 (inactive)
13,c1coc(-c2nnc(-c3ccco3)o2)c1,1.03 (inactive)
14,NC(=O)COc1ccccc1-c1nc(-c2ccccc2Cl)no1,0.851 (inactive)
15,CCc1ccc(C(=O)Nc2ccccc2-c2nc(-c3ccncc3)no2)cc1,1 (inactive)
16,CC(C)C(=O)Nc1ccccc1-c1nc(-c2ccccn2)no1,0.995 (inactive)
17,COc1ccc(-c2nnc(SCC(=O)Nc3c(F)cc(F)cc3Br)o2)cc1,1.03 (inactive)
18,CC(C)(C)c1ccc(-c2nnc(SCC(=O)c3ccc(F)cc3)o2)cc1,0.825 (inactive)
19,COc1ccccc1-c1nnc(SCC(=O)Nc2ccc(Br)cn2)o1,0.908 (inactive)

# Test system: Caenorhabditis elegans dauer (daf-2(e1370))
# Assay: proportion of mobile C. elegans dauer larvae relative to DMSO control (fraction of DMSO control); higher = more viable, less nematicidal, active = 0.63 or less; extreme values may be limits of the assay
# Settings: 60 µM; 5 days; temperature: 20 °C
# Outline: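 The proportion of mobile worms, relative to DMSO wells, was scored by dissection microscope and averaged over two biological replicates. Worms were C. elegans dauers, about 20 per well in liquid NGM in 96-well plates, generated from synchronized larvae on MYOB plates with E. coli OP50 at 25 °C for 48 h. They were treated with compound pinned to 60 µM final (0.6% v/v DMSO) and kept in sealed plates shaken at 200 rpm for 5 days at 20 °C.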
row,SMILES,proportion of mobile C. elegans dauer larvae
1,Fc1ccccc1OCc1nc(-c2ccc(Cl)cc2)no1,1 (inactive)
2,Cc1ccccc1-c1noc(-c2ccccc2OCC(N)=O)n1,1 (inactive)
3,CCCOc1ccc(-c2ccc(-c3nc(-c4cccnc4)no3)cc2)cc1,1 (inactive)
4,COc1ccccc1-c1noc(-c2ccccc2)n1,1 (inactive)
5,Cc1ccc(OCc2nc(-c3ccc(F)cc3)no2)cc1C,1 (inactive)
6,COc1ccccc1-c1noc(-c2ccccc2F)n1,1 (inactive)
7,Cc1cc(OCc2nc(-c3ccccc3)no2)ccc1Br,1 (inactive)
8,CCOc1cc(-c2nc(-c3ccc(C)nc3OC)no2)cc(OCC)c1OCC,1 (inactive)
9,Cc1ccc(-c2nc(-c3ccncc3)no2)c(Cl)c1,1 (inactive)
10,O=C(CSc1nnc(-c2ccc(Cl)cc2Cl)o1)Nc1ccccn1,1 (inactive)
11,Clc1cc(Br)ccc1OCc1nc(-c2ccncc2)no1,0.929 (inactive)
12,CCOc1cc(-c2nc(-c3ccc(C)nc3OCC)no2)cc(OCC)c1OCC,1 (inactive)
13,Brc1ccc(-c2noc(-c3ccco3)n2)o1,0.391 (active)
14,CC1CCN(C(=O)CSc2nnc(-c3cc4ccccc4o3)o2)CC1,1 (inactive)
15,COc1cccc(-c2noc(CSc3ccccc3)n2)c1,1 (inactive)
16,CCOc1ccccc1NC(=O)CSc1nnc(-c2ccco2)o1,1 (inactive)
17,Cc1cc(C)c(C)c(OCc2nc(-c3ccccc3)no2)c1,1 (inactive)
18,Clc1ccc(-c2nnc(SCc3ccccc3)o2)cc1,1 (inactive)
19,COc1ccc(-c2nnc(SCc3ccccc3C)o2)cc1,1 (inactive)

row,SMILES,proportion of mobile C. elegans dauer larvae
1,O=C(CSc1nnc(-c2ccccc2Cl)o1)NCc1ccco1,1 (inactive)
2,COc1ccc(-c2nnc(SCc3ccc(Cl)cc3Cl)o2)cc1,1 (inactive)
3,Cn1cc(C(=O)CSc2nnc(-c3ccccc3)o2)c2ccccc21,1 (inactive)
4,Brc1cccc(-c2noc(-c3ccc4c(c3)OCO4)n2)c1,1 (inactive)
5,COc1cccc(-c2noc(COc3ccc(Br)cc3)n2)c1,1 (inactive)
6,COc1ccc(Cl)cc1NC(=O)CSc1nnc(-c2ccc(Br)cc2)o1,1 (inactive)
7,Cc1cccc(-c2noc(-c3cc(Cl)ccc3Cl)n2)c1,1 (inactive)
8,COc1cccc(-c2noc(-c3c(F)cccc3F)n2)c1,1 (inactive)
9,c1ccc(-c2noc(-c3cccs3)n2)cc1 [tioxazafen],0 (active)
10,Cc1cc(C)cc(OCc2nc(-c3cc(C)nc4ccccc34)no2)c1,1 (inactive)
11,COc1cccc(-c2nc(-c3ccccc3)no2)c1,0.861 (inactive)
12,COc1nc(-c2ccc(Cl)cc2)ccc1-c1noc(C)n1,1 (inactive)
13,c1coc(-c2nnc(-c3ccco3)o2)c1,1 (inactive)
14,NC(=O)COc1ccccc1-c1nc(-c2ccccc2Cl)no1,1 (inactive)
15,CCc1ccc(C(=O)Nc2ccccc2-c2nc(-c3ccncc3)no2)cc1,1 (inactive)
16,CC(C)C(=O)Nc1ccccc1-c1nc(-c2ccccn2)no1,1 (inactive)
17,COc1ccc(-c2nnc(SCC(=O)Nc3c(F)cc(F)cc3Br)o2)cc1,1 (inactive)
18,CC(C)(C)c1ccc(-c2nnc(SCC(=O)c3ccc(F)cc3)o2)cc1,1 (inactive)
19,COc1ccccc1-c1nnc(SCC(=O)Nc2ccc(Br)cn2)o1,1 (inactive)
